# Reference: PubChem BioAssay (NCI)
# About 83,000 compounds went through this panel and 20% of them were active in at least one assay; those are over-represented in the sample as a whole.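 How to read the values: 0–100, growth inhibition (40 = 60% inhibited); 0, no net growth; -100 to 0, cell death (-40 = 40% of starting cells died; -100 = all dead).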 Unmarked numbers belong to inactive results. Active and inactive are the calls of the source. The calls were made as follows: active = growth percent below 10; inactive = the rest.
# Tests used:
# Experiment in all cases: NCI-60 one-dose screen, 48 h (100 = growth as untreated, 0 = no growth, -100 = all killed)
# Conditions in all cases: 10 µM unless noted
# HCT-15 colon = system: HCT-15 colon
# HT29 colon = system: HT29 colon
# SNB-75 CNS = system: SNB-75 CNS
# SNB-19 CNS = system: SNB-19 CNS
# U251 CNS = system: U251 CNS
# PC-3 prostate = system: PC-3 prostate
# SK-MEL-5 melanoma = system: SK-MEL-5 melanoma
# UACC-62 melanoma = system: UACC-62 melanoma
# LOX IMVI melanoma = system: LOX IMVI melanoma
# SK-MEL-28 melanoma = system: SK-MEL-28 melanoma
# SK-MEL-2 melanoma = system: SK-MEL-2 melanoma
# EKVX NSCLC = system: EKVX NSCLC
# SN12C renal = system: SN12C renal
# UO-31 renal = system: UO-31 renal
# TK-10 renal = system: TK-10 renal
# ACHN renal = system: ACHN renal
# CAKI-1 renal = system: CAKI-1 renal
# A498 renal = system: A498 renal
# CCRF-CEM leukemia = system: CCRF-CEM leukemia
# MOLT-4 leukemia = system: MOLT-4 leukemia
Compound,growth (HCT-15 colon),growth (HT29 colon),growth (SNB-75 CNS),growth (SNB-19 CNS),growth (U251 CNS),growth (PC-3 prostate),growth (SK-MEL-5 melanoma),growth (UACC-62 melanoma),growth (LOX IMVI melanoma),growth (SK-MEL-28 melanoma),growth (SK-MEL-2 melanoma),growth (EKVX NSCLC) [%],growth (SN12C renal) [%],growth (UO-31 renal),growth (TK-10 renal),growth (ACHN renal),growth (CAKI-1 renal),growth (A498 renal),growth (CCRF-CEM leukemia),growth (MOLT-4 leukemia)
CC(=O)c1ccc(N2C(=O)c3ccc(Oc4ccccc4)cc3C2=O)cc1,111%,104%,108%,105%,108%,91.2%,103%,98.9%,103%,111%,110%,94.1,98.4,92.5%,105%,107%,101%,91.5%,134%,115%
COc1cc(C2CC(c3ccc(Cl)cc3)=NN2C(C)=O)ccc1Oc1ccnc2cc(Cl)ccc12 (stereo not given),91.9%,28.2%,33.2%,70.7%,43.8%,58.3%,67.8%,60.5%,37.9%,55.1%,67.2%,51.9,70.9,57.5%,37.4%,18.8%,26.1%,69%,87.1%,97.4%
O=C(N/N=C\c1cc(Br)ccc1O)c1ccncc1,21.4%,36.3%,76.4%,53.7%,28.6%,48.3%,39.8%,1.24% (active),18%,45.8%,31.4%,29.6,46.5,23.4%,43.7%,27.3%,24.7%,74.1%,8.77% (active),-10.7% (active)
COc1cccc(NC(=O)OC(C)C)c1,96.3%,105%,96.7%,116%,94.9%,93.5%,109%,108%,102%,108%,136%,94.7,98.6,82.1%,100%,101%,86.4%,92.7%,3.14% (active),99%
Cc1c(C(=O)Nc2ccccc2F)sc2c(=O)[nH]cnc12,59%,63.8%,77.9%,96%,89.7%,81.9%,92.3%,78.4%,85%,94.3%,53.9%,91,96.2,74.6%,90.8%,102%,74.7%,99.6%,90.4%,82%
COc1ccc(C(=O)OC2C(OC3C(O)COC(O[C@H]4C[C@H]5[C@@H]6CC=C7C[C@@H](O)CC[C@]7(C)[C@H]6CC[C@]5(C)[C@H]4[C@H](C)C(=O)CCC(C)C)C3OC(N)=O)OCC(O)C2O)cc1 (stereo not given in full),6.08% (active),4.99% (active),-10% (active),-28.2% (active),-53.3% (active),-28.1% (active),-86.8% (active),-57.7% (active),-58.3% (active),-59.1% (active),-62% (active),19.5,44.7,-39% (active),-1.71% (active),40.5%,-36.7% (active),-80.1% (active),-25.8% (active),-42.3% (active)
Cc1ccc(Nc2cccc3ccccc23)cc1,79.1%,83.9%,79.7%,90.3%,90.8%,73.9%,96.1%,85.4%,79.9%,98.5%,93.3%,101,96.6,45.5%,59.7%,84.8%,63.3%,83.3%,84.8%,77.3%
Cc1nc(N)nc2c1CCC(Nc1ccccc1)S2 (stereo not given),100%,104%,98.3%,111%,103%,90.6%,99.1%,108%,97%,114%,102%,103,101,79.2%,105%,102%,94%,97%,90.9%,90.2%
COC(=O)C(Br)(C(=O)OC)C(Br)C(Br)C(Br)c1ccccc1 (stereo not given),-37.8% (active),32.3%,92.4%,98.6%,81.5%,93.3%,98.4%,60.2%,9.1% (active),108%,83.6%,105,96.7,-8.98% (active),-45.2% (active),-70% (active),-69.6% (active),101%,0.438% (active),50.1%
CCCCCN(CCCCC)C(=O)C(CCC(=O)O)NC(=O)c1ccc(Cl)c(Cl)c1 (stereo not given),112%,109%,93.3%,112%,101%,93%,90.5%,98.4%,99.9%,105%,105%,109,100,80.4%,124%,100%,91.3%,83.8%,114%,102%
CCCCOC(=O)c1cc(O)c(O)c(O)c1,49.1%,85.3%,55.6%,88.9%,65.2%,80.4%,93.5%,62%,74.4%,90.6%,75%,83.6,62.7,31.7%,73%,75%,70.5%,122%,36.5%,30.7%
O=C(c1ccc(OCCN2CCCCC2)cc1)c1c(-c2ccc(O)cc2)sc2cc(O)ccc12,91.7%,114%,53.5%,86.7%,64.9%,81.8%,71.5%,92.1%,78.4%,88.3%,102%,83.3,80.4,67.1%,129%,91.5%,76%,90.9%,59.7%,76.3%
COc1ccc2[nH]cc(C3(c4c[nH]c5ccc(OC)cc45)C(=O)Nc4ccc(F)cc43)c2c1,86.6%,68%,42.9%,97.2%,82.5%,9.66% (active),84.1%,82.3%,58.5%,96.4%,98.3%,37,106,62%,125%,86.7%,40.8%,60.8%,15.4%,1.29% (active)
COc1ccc(NC(=O)Cn2c(=O)sc3c(-c4ccc(Cl)cc4)cc(-c4ccc(Cl)cc4)nc32)cc1,93.3%,82.7%,89.5%,105%,103%,95.4%,98.6%,85.6%,91.1%,103%,107%,95.4,93.2,81.4%,97.3%,102%,95.3%,129%,112%,95%
